Bioassay records: PubChem BioAssay, several laboratories
BH1578 lux ind = inducers of Vibrio cholerae quorum light production without autoinducers, primary screen, BH1578 luxS cqsA deficient, single point | V. cholerae BH1578 lux reporter, luminescence, 6 h | activation, % at 18.7 µM | actives 0.16% (n = 350,000); in the data active = activation mostly above about 9.7%, no sharp cut-off
BioA inh = M. tuberculosis BioA enzyme inhibitors, primary screen, biochemical, plate reader, single point, HTS | actives 0.096% (n = 360,000) | 7,8-diaminopelargonic acid synthase BioA (Mycobacterium tuberculosis) | purified M. tuberculosis BioA enzyme | inhibition, % at 9.99 µM; in the data active = inhibition above about 40%
GDH-TPI counter = GDH-TPI coupling enzyme inhibitors, primary screen, artefact control for M. tuberculosis FBA inhibitor project, biochemical, absorbance, full deck. GDH-TPI coupled enzyme counterscreen, NADH absorbance. inhibition, % at 4.8 µM. actives 1.2% (n = 360,000). AID 588335, 2011; in the data active = inhibition above about 30%
Mtb FBA inh = Mtb FBA enzyme inhibitors, primary screen, biochemical, fluorescence, strain H37Rv; AID 588726, 2011; Fructose-bisphosphate aldolase (Mycobacterium tuberculosis (strain ATCC 25618 / H37Rv)), …; purified M. tuberculosis FBA, fluorescence read-out; inhibition, % at 1 µM; actives 2.3% (n = 360,000); in the data active = inhibition above about 27%
Target sequence (P9WQA3 whole entry, looked up): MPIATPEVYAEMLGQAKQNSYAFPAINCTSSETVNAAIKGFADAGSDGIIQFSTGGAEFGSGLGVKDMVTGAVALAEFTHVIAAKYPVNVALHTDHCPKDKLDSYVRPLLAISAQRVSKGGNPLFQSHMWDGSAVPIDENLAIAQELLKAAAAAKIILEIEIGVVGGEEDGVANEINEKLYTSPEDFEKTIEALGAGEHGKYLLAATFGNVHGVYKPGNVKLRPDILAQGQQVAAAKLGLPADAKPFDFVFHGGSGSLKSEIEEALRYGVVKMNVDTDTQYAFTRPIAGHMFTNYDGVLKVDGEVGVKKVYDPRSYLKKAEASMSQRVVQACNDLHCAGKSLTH
Hits are given with their value. Rows were chosen to be rich in hits. Some 3% of all compounds tested hit in one or more screens of this group.

COc1ccc(CN(C)C[C@@H]2OCCCC[C@@H](C)Oc3ccc(NC(=O)Nc4c(C)noc4C)cc3C(=O)N([C@H](C)CO)C[C@H]2C)cc1 was read as BioA inh inactive.
`C[C@H](O)C#Cc1ccc2c(c1)O[C@@H](CN(C)C(=O)CN(C)C)[C@H](C)CN([C@H](C)CO)S2(=O)=O` gave BioA inh inactive.
Screening CN(C)c1ccc(C=Nc2ccccc2C(N)=O)cc1 returned BioA inh inactive, GDH-TPI counter 38.3 and Mtb FBA inh inactive.
For COc1ccc(/C=N/NC(=O)c2c(C)nc3ccccn23)cc1[N+](=O)[O-] the results were BH1578 lux ind inactive, GDH-TPI counter 37.5 and Mtb FBA inh inactive.
Screening C=CCNC(=O)/C(C#N)=C/c1c(N2CCN(c3ccccc3)CC2)nc2c(C)cccn2c1=O returned BH1578 lux ind inactive, BioA inh inactive, GDH-TPI counter inactive and Mtb FBA inh inactive.
Cc1ccc(S(=O)(=O)N(C)C[C@H]2Oc3c(NC(=O)c4nc5ccccc5s4)cccc3C(=O)N([C@@H](C)CO)C[C@@H]2C)cc1 was read as BioA inh inactive.
For N#C/C(=C\Nc1ccc2c(c1)OCCO2)C(=O)NCc1ccco1 the results were BH1578 lux ind inactive, BioA inh inactive, GDH-TPI counter 44.2 and Mtb FBA inh inactive.
For COc1cccc(/C=N/NC(=O)c2[nH]nc3c2CCc2ccccc2-3)c1 the results were BH1578 lux ind inactive, BioA inh inactive, GDH-TPI counter inactive and Mtb FBA inh inactive.
`COc1ccc2oc(-c3ccco3)cc(=O)c2c1` gave BH1578 lux ind inactive, BioA inh inactive, GDH-TPI counter 54 and Mtb FBA inh 116.
Screening COc1ccc(N2C(=O)c3ccccc3NC2(C)C)cc1 returned BH1578 lux ind inactive, BioA inh inactive, GDH-TPI counter inactive and Mtb FBA inh inactive.
Screening Cc1c(Cc2ccccc2)c(=O)n2c([nH]c3ccccc32)c1C#N returned BH1578 lux ind inactive, BioA inh inactive, GDH-TPI counter inactive and Mtb FBA inh 133.4.
COc1ccc(/C=N/NC(=O)c2nc(-c3ccccc3)n(-c3ccccc3)n2)cc1 was read as BH1578 lux ind inactive, BioA inh inactive, GDH-TPI counter 33.3 and Mtb FBA inh inactive.
`CCSC1=N/C(=C\c2ccccc2)C(=O)N1` gave BH1578 lux ind inactive, BioA inh inactive, GDH-TPI counter inactive and Mtb FBA inh inactive.
`Cc1ccc2[nH]c(=O)c3cc(C(=O)NCC4CCCO4)sc3c2c1` (centres undefined) gave BH1578 lux ind inactive, GDH-TPI counter inactive and Mtb FBA inh inactive.
O=C(NCC[C@H]1CC[C@@H](NS(=O)(=O)Cc2ccccc2)[C@@H](CO)O1)C1CCCC1 was read as BioA inh inactive.
For Cc1cccn2c(=O)c3cc(C(=O)NC(C)C)c(=N)n(Cc4ccncc4)c3nc12 the results were BH1578 lux ind inactive, BioA inh inactive, GDH-TPI counter inactive and Mtb FBA inh active.
For O=c1[nH]c(/C=C\c2ccc(O)cc2)nc(O)c1[N+](=O)[O-] the results were BH1578 lux ind inactive, BioA inh inactive, GDH-TPI counter 41.3 and Mtb FBA inh inactive.
CC(=O)Oc1ccc2c(C)cc(=O)oc2c1 was read as BH1578 lux ind inactive, GDH-TPI counter inactive and Mtb FBA inh active.
Screening COc1ccc(N2CCN(C(=O)C3COc4ccccc4O3)CC2)cc1 (centres undefined) returned BH1578 lux ind inactive, BioA inh inactive, GDH-TPI counter inactive and Mtb FBA inh inactive.
O=C(O)c1ccc(N/N=C/c2c(F)cccc2Cl)cc1 was read as BH1578 lux ind inactive, BioA inh inactive, GDH-TPI counter 38.3 and Mtb FBA inh inactive.
`C[C@H](CO)N1C[C@H](C)[C@H](CN(C)S(=O)(=O)c2ccccc2)OCCCC[C@H](C)Oc2ccc(NS(=O)(=O)c3ccc(Cl)cc3)cc2C1=O` gave BioA inh inactive.
Screening O=C(O)c1cccc(Nc2c3ccccc3nc3ccccc23)c1 returned BH1578 lux ind inactive, BioA inh inactive, GDH-TPI counter inactive and Mtb FBA inh 124.
`Cc1cccc(N2CCN(C(=O)C3COc4ccccc4O3)CC2)c1C` (centres undefined) gave BH1578 lux ind inactive, GDH-TPI counter inactive and Mtb FBA inh inactive.
`COc1cc(C(C#N)N2CCC(c3ccccc3)=N2)ccc1O` (centres undefined) gave BH1578 lux ind inactive, BioA inh inactive, GDH-TPI counter 36 and Mtb FBA inh inactive.
`CNC[C@H]1Oc2cc(C#Cc3ccc(OC)cc3)ccc2S(=O)(=O)N([C@@H](C)CO)C[C@@H]1C` gave BioA inh inactive.
